Active and inactive are the calls of the source.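 The calls were made as follows, unless noted: active = fluorescence slope after compound addition differing from the mean of all screened samples at 99.7% confidence, in either direction; inactive = the rest.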
Tests used:
[1] = inhibitors of TNFa-induced NFkB p65 translocation, primary screen, imaging, HUVEC, MLSMR starter and 10KST1 sets (AID 438;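 active = inhibition above 20% together with a positive visual image hit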;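 also: compound added about 3h40 before a 20 min TNFalpha stimulation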;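 as to inhibition: signal is the nuclear over cytoplasmic p65 intensity ratio per well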); conditions: HUVEC TNFa-induced p65 nuclear translocation; cell count: measured here: nuclei count (cytotoxicity indicator), at 2.08 µM; inhibition: at 2 µM, stronger effect = higher value, 0% TNFa-plus-vehicle, 100% no-TNFa wells
[2] = inhibitors of mutant huntingtin aggregation, primary screen, imaging, exon1htt(103Q)mCFP cells, high-content imaging (AID 483;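 active = visual image review flags a hit and inhibition of aggregation exceeds 20%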;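 also: compound exposure lasted 3 days before fixation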;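 as to nuclei count: percent of the per-plate median nuclei count of sample wells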); conditions: exon1htt(103Q)mCFP cell line, aggregate imaging, at 2 µM; inhibition of aggregation: stronger effect = higher value; nuclei count: measured here: cell count, toxicity
[3] = inhibitors of E-selectin induction by TNFa, primary screen, imaging, HUVEC, immunofluorescence, MLSMR starter and 10KST1 sets (AID 487;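 active = visually confirmed hit in the image check and inhibition above 20%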;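 as to inhibition: signal is fraction of cell area covered by stained E-selectin grains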;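 as to nuclei count: 100% = median nuclei count of all wells on the same plate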); conditions: HUVEC TNFalpha-induced E-selectin immunofluorescence imaging, at 2 µM; inhibition: stronger effect = higher value; nuclei count: measured here: cell number, toxicity
[4] = molecular target: Voltage-gated potassium channel subunit beta-2 (Rattus norvegicus) (UniProt P62483); assay: KvBeta enzyme negative modulators, primary screen, biochemical, NADPH fluorescence (AID 622;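 active = fluorescence slope higher than the sample average by over 3 SD, cut at about -0.22 in these data, passing the limit was not always enough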;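 also: slope of raw intensity against log time taken from 70 to 1610 s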); conditions: recombinant KvBeta, 4-cyanobenzaldehyde reduction, at 10 µM, stronger effect = higher value
Sequence of Voltage-gated potassium channel subunit beta-2 (Rattus norvegicus) (P62483 whole entry, looked up): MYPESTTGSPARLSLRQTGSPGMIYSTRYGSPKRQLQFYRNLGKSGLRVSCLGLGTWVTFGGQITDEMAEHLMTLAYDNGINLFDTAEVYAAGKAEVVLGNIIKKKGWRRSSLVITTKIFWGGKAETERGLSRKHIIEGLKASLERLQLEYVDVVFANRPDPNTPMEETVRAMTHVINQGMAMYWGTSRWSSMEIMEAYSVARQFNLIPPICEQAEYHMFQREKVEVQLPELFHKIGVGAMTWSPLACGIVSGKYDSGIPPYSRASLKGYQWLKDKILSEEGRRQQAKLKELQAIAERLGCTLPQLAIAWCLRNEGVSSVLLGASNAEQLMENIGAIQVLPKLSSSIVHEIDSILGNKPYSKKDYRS

[5] = molecular target: Voltage-gated potassium channel subunit beta-2 (Rattus norvegicus) (UniProt P62483); assay: KvBeta positive modulators, primary screen, biochemical, NADPH fluorescence (AID 623;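 active = NADPH fluorescence slope more negative than the mean of all samples by about 3 SD, 99.7% confidence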;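 also: fluorescence intensity change per second fitted from 20 to 320 s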); conditions: Recombinant KvBeta, NADPH fluorescence decrease slope, 10 min; at 10 µM; stronger effect = lower value
[6] = molecular target: Alpha-2C adrenergic receptor (Homo sapiens) (UniProt P18825); assay: modulators of alpha2C/GIRK thallium flux, primary screen, cell-based, HEK293 alpha2C/GIRK1/2 (AID 624); conditions: thallium flux BTC fluorescence, at 10 µM, actives lie on both sides;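 also: slope of fluorescence ratio to pre-addition baseline per second over 15 to 24 s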
Sequence of Alpha-2C adrenergic receptor (Homo sapiens) (P18825 whole entry, looked up): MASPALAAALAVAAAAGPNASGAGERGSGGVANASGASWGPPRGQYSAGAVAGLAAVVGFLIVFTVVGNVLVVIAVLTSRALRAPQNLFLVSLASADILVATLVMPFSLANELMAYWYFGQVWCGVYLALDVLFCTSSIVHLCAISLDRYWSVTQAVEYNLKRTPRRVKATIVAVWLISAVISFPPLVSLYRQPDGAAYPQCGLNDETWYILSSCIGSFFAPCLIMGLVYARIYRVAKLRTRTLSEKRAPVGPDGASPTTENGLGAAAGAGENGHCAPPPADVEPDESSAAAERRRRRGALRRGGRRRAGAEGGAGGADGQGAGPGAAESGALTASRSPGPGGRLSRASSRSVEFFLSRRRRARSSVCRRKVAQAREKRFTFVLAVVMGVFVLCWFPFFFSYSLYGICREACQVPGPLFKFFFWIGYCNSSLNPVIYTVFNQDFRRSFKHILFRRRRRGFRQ

[7] = inhibitors of Sendai virus-induced IRF3 signaling, primary screen, TLR/RLR signaling modifier project, cell-based, Sendai virus stimulus, luciferase, 10K MLSCN set (AID 602276;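 active = inhibition at or above 50% at 10 µM; inactive = inhibition below 50%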;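 also: firefly luciferase from ISG56 promoter only with Renilla not read in this screen; 0% = Sendai virus plus DMSO and 100% = medium plus DMSO without virus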); conditions: HEK293 RL24 IRF3 luciferase reporter, at 10 µM, stronger effect = higher value
[8] = inhibitors of poly I:C-induced TLR3 signaling, primary screen, cell-based, poly I:C stimulus, luciferase, 10K MLSCN set (AID 602277;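 active = inhibition of the reporter signal at or above 50%; inactive = inhibition below 50%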); conditions: HEK293-TLR3 RL24 IRF3 luciferase reporter, at 10 µM, stronger effect = higher value

Structure (SMILES) | cell count [1] | inhibition [1] | inhibition of aggregation [2] | nuclei count [2] | inhibition [3] | nuclei count [3] | fluorescence slope [4] | NADPH fluorescence slope [5] | slope [6] | inhibition [7] | inhibition [8]
Cc1cccc(N=C2NC(=O)CS2)c1C | 333 | -0.6% (inactive) | -5.7% (inactive) | 109% | 3.7% (inactive) | 93.9% | -0.499 (inactive) | -3.3e-05 (inactive) | 0.00501 (inactive) | 20.6% (inactive) | 22.9% (inactive)
CCOC(=O)N1CCN(CC(=O)Nc2cc(C)nn2-c2nc3ccccc3s2)CC1 | 859 | 9.9% (inactive) | -38.2% (inactive) | 101% | -132% (inactive) | 122% | -0.609 (inactive) | 2.4e-05 (inactive) | 0.00559 (inactive) | 13.7% (inactive) | 27.3% (inactive)
CC(C)CN(C(=O)COC(=O)Cc1n[nH]c(=O)c2ccccc12)C1CCS(=O)(=O)C1 (stereo not drawn) | 399 | 1.7% (inactive) | 14.7% (inactive) | 96.8% | -65.6% (inactive) | 108% | -0.586 (inactive) | -1.4e-05 (inactive) | 0.00565 (inactive) | 12% (inactive) | 34.3% (inactive)
CC1CCC2C(C1)c1sc(=O)[nH]c1SC2(C)C (stereo not drawn) | 815 | -7.3% (inactive) | 16.6% (inactive) | 98.3% | -18.7% (inactive) | 116% | -0.365 (inactive) | 2e-05 (inactive) | 0.00605 (inactive) | -1.58% (inactive) | 10.1% (inactive)
CCCCn1c(NC(=O)CC)c(C#N)c2nc3ccccc3nc21 | 273 | -0.9% (inactive) | 31.7% (inactive) | 80.6% | 45.9% (inactive) | 64.7% | -0.0219 (inactive) | -1.3e-05 (inactive) | 0.00421 (inactive) | 16.1% (inactive) | 9.45% (inactive)
CCCOC(=O)c1ccc(-c2c(C)noc2-c2ccc(OC)cc2O)o1 | 162 | -6.3% (inactive) | 1.9% (inactive) | 106% | 0.4% (inactive) | 87% | -0.495 (inactive) | -3.7e-05 (inactive) | 0.00302 (inactive) | 1.25% (inactive) | 2.32% (inactive)
CC(C)COC(=O)C1C2C=CC3(CN(C(C)c4ccc(Br)cc4)C(=O)C13)O2 (stereo not drawn) | 477 | -10.8% (inactive) | 28.1% (inactive) | 78.4% | -32.2% (inactive) | 86.6% | -0.532 (inactive) | -3.6e-05 (inactive) | 0.00795 (inactive) | 11.4% (inactive) | 28.5% (inactive)
COc1ccc(N(C)C(=O)CCS(=O)(=O)c2cccc3nonc23)c(OC)c1 | 557 | -1.4% (inactive) | -17.3% (inactive) | 121% | -18.3% (inactive) | 125% | -0.488 (inactive) | -0.000205 (inactive) | 0.00467 (inactive) | 4.07% (inactive) | 16.9% (inactive)
Cc1cc(Cl)ccc1OCC(=O)Nn1c(C)ccc1C | 480 | -4.9% (inactive) | -6.4% (inactive) | 94.5% | -16.2% (inactive) | 136% | -0.525 (inactive) | -3.9e-05 (inactive) | 0.00483 (inactive) | 11.6% (inactive) | 15.5% (inactive)
COc1ccc(NC(=O)CC2Sc3ncnn3C2=O)cc1 (stereo not drawn) | 632 | -5% (inactive) | -9.2% (inactive) | 128% | -65.3% (inactive) | 126% | -0.567 (inactive) | -4e-05 (inactive) | 0.0059 (inactive) | 8.74% (inactive) | 16.8% (inactive)
c1ccc2c(c1)Cc1cc(CN3CCOCC3)ccc1-2 | 343 | -8% (inactive) | -2.2% (inactive) | 110% | -77.5% (inactive) | 128% | -0.415 (inactive) | -8.5e-05 (inactive) | 0.00531 (inactive) | -50.9% (inactive) | -105% (inactive)
Cc1ccccc1-n1c(Cn2c(=O)sc3ccccc32)nnc1SCC(N)=O | 542 | 4.5% (inactive) | 4.1% (inactive) | 110% | -28.8% (inactive) | 111% | -0.518 (inactive) | -3.8e-05 (inactive) | 0.00845 (inactive) | 16.4% (inactive) | 25.2% (inactive)
Cc1nc2ccccn2c1/C(O)=C1\C(=O)C(=O)N(CCCN(C)C)C1c1ccc(F)cc1 (stereo not drawn) | 507 | 21.6% (inactive) | -28.8% (inactive) | 92.5% | -54.5% (inactive) | 122% | -0.566 (inactive) | 1.9e-05 (inactive) | 0.00687 (inactive) | 6.26% (inactive) | 3.28% (inactive)
C=CCNC(=O)c1cc(-c2ccccc2O)on1 | 856 | -0.5% (inactive) | -0.2% (inactive) | 109% | -63.2% (inactive) | 113% | -0.588 (inactive) | -1.8e-05 (inactive) | 0.0069 (inactive) | -22.6% (inactive) | -96.4% (inactive)
O=C(NC1CCCC1)C1CCCN(S(=O)(=O)c2cccc3cccnc23)C1 (stereo not drawn) | 617 | 6.6% (inactive) | 3.4% (inactive) | 107% | -68.3% (inactive) | 132% | -0.594 (inactive) | -3.8e-05 (inactive) | 0.00653 (inactive) | -0.271% (inactive) | 28.5% (inactive)
CCOC(=O)C1CCN(Cc2ccc(OC)c(C)c2OC)CC1 | 313 | -1.3% (inactive) | -10.2% (inactive) | 107% | -41.2% (inactive) | 108% | -0.539 (inactive) | -2.1e-05 (inactive) | 0.00556 (inactive) | -3.21% (inactive) | 7.91% (inactive)
COc1ccc(-c2noc(CCCC(=O)O)n2)cc1 | 696 | -7.8% (inactive) | -3.1% (inactive) | 125% | -54.3% (inactive) | 107% | -0.341 (inactive) | 1.2e-05 (inactive) | 0.00595 (inactive) | 35% (inactive) | 86.3% (active)
Cc1ccc(C)c(N(CC(=O)NCc2ccco2)C(=O)CCC(=O)Nc2ccccn2)c1 | 423 | 5.1% (inactive) | -7.8% (inactive) | 114% | -41% (inactive) | 105% | -0.608 (inactive) | -1.8e-05 (inactive) | 0.00608 (inactive) | 15.1% (inactive) | 30.2% (inactive)
O=C(CSc1nnc(Cn2c(=O)sc3ccccc32)n1-c1ccccc1)NCC1CCCO1 (stereo not drawn) | 525 | -6.2% (inactive) | 1.1% (inactive) | 106% | -19.9% (inactive) | 116% | -0.583 (inactive) | -2.3e-05 (inactive) | 0.00648 (inactive) | 12% (inactive) | 37.7% (inactive)
CC(CC(=O)NC1CCSC1=O)c1ccccc1 (stereo not drawn) | 396 | -4.2% (inactive) | 8.2% (inactive) | 102% | -43.3% (inactive) | 124% | -0.452 (inactive) | 3.8e-05 (inactive) | 0.00567 (inactive) | -7.84% (inactive) | 17% (inactive)
CCOC(=O)c1sc(N)c(C(=O)OCC)c1COC(=O)C1CC(=O)N(Cc2ccco2)C1 (stereo not drawn) | 780 | 2.9% (inactive) | -82.9% (inactive) | 104% | -33.4% (inactive) | 116% | -0.526 (inactive) | -4.5e-05 (inactive) | 0.00648 (inactive) | -20.6% (inactive) | -13.3% (inactive)
CC1=C(C(N)=O)C(c2ccccn2)n2nc(SCc3ccccc3)nc2N1 (stereo not drawn) | 624 | 3.8% (inactive) | 3.9% (inactive) | 93% | 43.5% (inactive) | 86.4% | -0.316 (inactive) | -8.8e-05 (inactive) | 0.0057 (inactive) | -8.46% (inactive) | 0.00265% (inactive)
COC(=O)c1cn(NC(=O)C2CCCO2)c(=O)c2ccccc12 (stereo not drawn) | 415 | -2.5% (inactive) | 12.6% (inactive) | 103% | -39.1% (inactive) | 89.7% | -0.462 (inactive) | -3.7e-05 (inactive) | 0.0068 (inactive) | 11.6% (inactive) | 20.9% (inactive)
CC1CCc2nn(CC(=O)NCCCN3CCOCC3)cc2C1 (stereo not drawn) | 608 | 10.3% (inactive) | -17.8% (inactive) | 125% | 28.4% (inactive) | 107% | -0.578 (inactive) | -1.9e-05 (inactive) | 0.0058 (inactive) | 8.95% (inactive) | 36.3% (inactive)
O=C(OCCN1C(=O)c2ccccc2C1=O)c1ccc(S(=O)(=O)N2CCCCCC2)cc1 | 390 | -9.2% (inactive) | -7.2% (inactive) | 95.1% | -10.3% (inactive) | 108% | -0.605 (inactive) | -2.9e-05 (inactive) | 0.00625 (inactive) | 19.6% (inactive) | 12.1% (inactive)
COc1ccc(-n2ncc3c(=O)n(CC(=O)OCc4ccccc4)cnc32)cc1 | 506 | 5.2% (inactive) | -19.6% (inactive) | 94.6% | -26% (inactive) | 101% | -0.377 (inactive) | -4.4e-05 (inactive) | 0.00543 (inactive) | -0.623% (inactive) | 3.88% (inactive)
CC1(C)CC(=O)C=C(NC2CCS(=O)(=O)C2)C1 (stereo not drawn) | 624 | 11.3% (inactive) | 5.8% (inactive) | 59.6% | 10.6% (inactive) | 100% | -0.561 (inactive) | 1.2e-05 (inactive) | 0.00618 (inactive) | 15.5% (inactive) | 39.3% (inactive)
CC(C)c1ccc(S(=O)(=O)N2CCN(CCC(=O)Nc3ccc(N(C)C)cc3)CC2)cc1 | 412 | -1.6% (inactive) | 20% (inactive) | 91.6% | -15.3% (inactive) | 89.3% | -0.397 (inactive) | -2.3e-05 (inactive) | 0.00369 (inactive) | 9.08% (inactive) | 20% (inactive)

Reference: PubChem BioAssay
